From PubChem BioAssay (NCATS)
Records with an inconclusive call do not appear. Active and inactive are the calls of the source. Calls come from the whole dose curve; as a rule, active = well fitted curve in the direction sought with a large enough effect; inconclusive = small, poorly fitted or top-dose-only effect, or another doubt; inactive = no such curve, though single readings can be large; an effect the other way counts as inactive or inconclusive.

Legend:
[1] = qHTS for Hypoxia signaling pathway (HIF-1) agonists against the NCATS CANVASS Library (AID 1347375); settings: HRE-bla ME-180 cells, HIF-1 beta-lactamase reporter, 17 h; series mostly up to 12.8 µM
Excerpt: Natural products and their derivatives continue to be wellsprings of nascent therapeutic potential. However, many laboratories have limited resources for biological evaluation, leaving their previously isolated or synthesized compounds largely or completely untested. To address this issue, the Canvass library of natural products was assembled (https://tripod.nih.gov/canvass), in collaboration with academic and industry researchers, for quantitative high-throughput screening (qHTS) across a diverse set of cell-based and biochemical assays. The pure (>85% purity by liquid chromatography/mass spectrometry [LC/MS]) Canvass library of 346 natural products were submitted by 45 academic laboratories and companies around the world. We collected pure natural products to circumvent deconvolution and structure elucidation due to time and resource limitations. The library was formatted into 1536-well plates and evaluated in 50 qHTS (in an 11-pnt concentration series) bioassays with broad scope of disease-relevant mechanisms. The resulting data set from 50 different assays was then systematically analyzed to identify overall trends and specific natural products with interesting biological activities. […] The compounds were also tested for auto fluorescence that may interfere with the biological target readout resulting in potential false positives and/or negatives. […]

[2] = 10-beta competent E. coli microbial cell viability qHTS against the NCATS CANVASS Library (AID 1347376); settings: E. coli 10-beta viability, BacTiter-Glo ATP luminescence, overnight; series mostly up to 15.4 µM
Excerpt: Natural products and their derivatives continue to be wellsprings of nascent therapeutic potential. However, many laboratories have limited resources for biological evaluation, leaving their previously isolated or synthesized compounds largely or completely untested. To address this issue, the Canvass library of natural products was assembled (https://tripod.nih.gov/canvass), in collaboration with academic and industry researchers, for quantitative high-throughput screening (qHTS) across a diverse set of cell-based and biochemical assays. […] The library was formatted into 1536-well plates and evaluated in 50 qHTS (in an 11-pnt concentration series) bioassays with broad scope of disease-relevant mechanisms. The resulting data set from 50 different assays was then systematically analyzed to identify overall trends and specific natural products with interesting biological activities. […] The BacTiter-Glo microbial cell viability assay is a homogeneous method for determining the number of viable bacterial cells in culture based on quantitation of the ATP present. […] The homogeneous assay procedure involves adding a single reagent (BacTiter-GloTM Reagent) directly to bacterial cells in medium and measuring luminescence. […]

[3] = DH5-alpha competent E. coli microbial cell viability qHTS against the NCATS CANVASS Library (AID 1347377); settings: BacTiter-Glo ATP luminescence, overnight; series mostly up to 15.4 µM
Procedure, shortened: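 qHTS, 11-pt; E. coli DH5-alpha, 0.2 OD; o/n 37C/5% CO2; BacTiter-Glo, 20 min RT; luminescence.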

[4] = qHTS for H2AX Agonists against the NCATS CANVASS Library (AID 1347378); settings: CHO-K1 H2AX phosphorylation, HTRF TR-FRET, 3 h; series mostly up to 25.6 µM;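 note: phospho-H2AX S139 level in CHO-K1 lysates by TR-FRET emission ratio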
Procedure, shortened: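 Signal is the 665/620 nm emission ratio from europium cryptate and d2 antibody pair, rising with S139-phosphorylated H2AX. CHO-K1 cells saw test agents for 3 hr at 37C; detection ran 24 hr at room temperature.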

[5] = qHTS for Inflammasome Signaling Inhibitors: IL-1-beta AlphaLISA screen against the NCATS CANVASS Library (AID 1347379); settings: THP-1 LPS/ATP, IL-1B AlphaLISA secretion, 16 h; series mostly up to 19.2 µM;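 note: human THP-1 cells primed with LPS then triggered with ATP; secreted IL-1B measured as AlphaLISA emission at 615 nm; lower signal means less IL-1B release which is the wanted effect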
Procedure, shortened: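 THP-1 cells pretreated 1 hr with compound (up to 57.5 uM final), then stimulated with LPS (250 ng/mL final) and ATP (1.25 mM final). Secreted IL-1B measured by AlphaLISA after 16 hr; glyburide as positive control.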

[6] = Inflammasome Signaling qHTS Counterscreen: IL-1-beta AlphaLISA counterscreen against the NCATS CANVASS Library (AID 1347381); settings: Purified IL-1beta AlphaLISA signal interference counterscreen; series mostly up to 19.2 µM;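 note: cell-free check with purified IL-1β in medium and no THP-1 cells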
Procedure, shortened: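 Cell-free interference check: compounds added to medium spiked with 4 pg purified IL-1β. Anti-IL-1β acceptor beads (6 ug/mL) with 0.6 nM biotinylated antibody added for 1 h at RT, then streptavidin donor beads (24 ug/mL) for 30 min in the dark. AlphaLISA read at 680/615 nm.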

[7] = Cytotoxicity qHTS for assessment of Hepg2 cells membrane integrity screened against the NCATS CANVASS Library (AID 1347387); settings: HepG2 LDH release (CytoTox-ONE) fluorescence, 5 h; series mostly up to 15.4 µM
Procedure, shortened: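 qHTS, 11-pt conc. series, 0.59 nM - 46 uM final; HepG2 2000 cells/well, overnight attachment; 5 hr compound exposure 37C/5% CO2; CytoTox-ONE, 10 min RT; fluorescence ex560/em590 = LDH from damaged membranes.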

[8] = qHTS for Activators of p53 Stress Response Pathway screened against the NCATS CANVASS Library (AID 1347388); settings: p53RE-bla HCT-116, beta-lactamase reporter, 16 h; series mostly up to 15.4 µM
Procedure, shortened: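 Beta-lactamase reporter driven by p53 response elements in HCT-116 cells, read as the 460 nm/530 nm emission ratio after CCF4 loading, following 16 h of exposure to an 11-point series. Cell viability was measured in the same wells by CellTiter-Glo luminescence.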

[9] = qHTS assay for small molecule disruptors of mitochondrial membrane potential screened against the NCATS CANVASS Library (AID 1347389); settings: HepG2 mitochondrial membrane potential, m-MPI red/green ratio, 1.5 h; series mostly up to 15.4 µM; note: nearly all actives have a fitted effect of over 60% in size
Procedure, shortened: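 HepG2, 2,000 cells/well, attached overnight; compound 1 hr, 37C, 5% CO2; Mito-MPS dye 30 min, 37C; fluorescence 535 nm (monomer) and 590 nm (aggregate); decreased 590/535 ratio = depolarization.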

[10] = Secretion counterscreen for inhibitors of the SERCaMP assay screened against the NCATS CANVASS Library (AID 1347390); settings: SH-SY5Y constitutive GLuc secretion, luminescence, 20 h; series mostly up to 25.5 µM;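 note: light from luciferase secreted into medium read as a measure of general secretion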
Procedure, shortened: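 Natural products are titrated in an 11-point series up to 77 uM onto SH-SY5Y-GLuc STOP cells for 20 h. Secreted reporter activity is measured as coelenterazine-driven luminescence, with Brefeldin A on each plate.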

Measured: outcome

C[C@@H]1O[C@@H](OC[C@H]2O[C@@H](Oc3c(-c4ccc(O)c(O)c4)oc4cc(O)cc(O)c4c3=O)[C@H](O)[C@@H](O)[C@@H]2O)[C@H](O)[C@H](O)[C@H]1O
inactive: all assays above
